Reference: PubChem BioAssay (NCI)
About 83,000 compounds went through this panel and 20% of them were active in at least one assay; those are over-represented in the sample as a whole.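 Results are percent growth after 48 hours of single-concentration exposure. 100 means growth as in untreated cells, lower positive values show inhibition; negative values down to -100 show cell death.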 Values without a mark were called inactive. Calls of active or inactive are those of the source. The calls were made as follows: active = growth percent below 10; inactive = the rest.

test system: M14 melanoma; test: NCI-60 one-dose screen, 48 h (100 = growth as untreated, 0 = no growth, -100 = all killed); conditions: 10 µM unless noted

| Compound | growth |
| --- | --- |
| CCOC(=O)[C@H](CSSc1ncnc2cc[nH]c12)NC(=O)[C@@H](C)c1ccc2cc(OC)ccc2c1 | 6.45% (active) |
| CC(C)C[C@H](NC(=O)Cn1ccc(NCc2ccccc2)cc1=O)B(O)O | -17% (active) |
| COc1ccc(C(=O)c2cc(OC)c(OC)c(OC)c2)cc1/C=C/C(=O)c1ccc(O)cc1 | 15.8% |
| Cc1cccc(NC(=O)c2sc3nc4c(cc3c2N)CCC4)c1C | 19.1% |
| COc1cc(-c2cc(/C=C3\CCCCC3=O)[nH]n2)cc(OC)c1OC | 101% |
| COc1cccc(C2CC(=O)Nc3c2c(C)nn3-c2nc3ccccc3[nH]2)c1OC (stereo not drawn) | 65.4% |
| CCNC(=O)C1CCCN1C(=O)C(CCCN=C(N)N)NC(=O)C(CC(C)C)NC(=O)C(CC(C)C)NC(=O)C(Cc1ccc(O)cc1)NC(=O)C(CO)NC(=O)C(Cc1c[nH]c2ccccc12)NC(=O)C(Cc1cnc[nH]1)NC(=O)C1CCC(=O)N1 (stereo not drawn) | 102% |
| COc1ccc(-c2nc3sccn3c2-c2ccnc(NCCCNS(=O)(=O)c3ccc(F)cc3)n2)cc1 | 12.4% |
| CCCCCC(=O)OCc1ccccc1 | 94.9% |
| CN(C)c1nc(N)c(N=O)c(N)n1 | 111% |
| COc1ccc(Cn2cc(COc3cc(/C=C/C(=O)c4cc(OC)c(OC)c(OC)c4)ccc3OC)nn2)cc1 | 90.9% |
| CCOC(=O)C(Cc1ccccc1)n1c(O)c(C=Nc2ccc(C(=O)OCCN(CC)CC)cc2)sc1=O (stereo not drawn) | -36.1% (active) |
| COc1cc(Cn2c(SCC(=O)Nc3ccc(Cl)cc3)nc3ccccc3c2=O)cc(OC)c1OC | 74.9% |
